Screening results deposited in PubChem by The Scripps Research Institute Molecular Screening Center.
Shown are actives, neighbours in structure and some others; about 4.1% of the full set was active somewhere.
DAX1 inh-1 – NR0B1 (DAX1) inhibition | 340,000 compounds, 0.99% hits | AID 504766 | P51843 | inhibition, % at 6.75 µM | HEK293 Gal4-DAX1 luciferase reporter, luminescence;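 active means inhibition above the mean over all tested compounds plus 3 SD, cut at about 4.2% in these data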;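 further: 0% = DAX1-transfected cells with DMSO and 100% = empty-vector control cells with DMSO; inhibition shows as a rise in luminescence from relieved DAX1 repression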
Target sequence (P51843 207-470 limits assumed): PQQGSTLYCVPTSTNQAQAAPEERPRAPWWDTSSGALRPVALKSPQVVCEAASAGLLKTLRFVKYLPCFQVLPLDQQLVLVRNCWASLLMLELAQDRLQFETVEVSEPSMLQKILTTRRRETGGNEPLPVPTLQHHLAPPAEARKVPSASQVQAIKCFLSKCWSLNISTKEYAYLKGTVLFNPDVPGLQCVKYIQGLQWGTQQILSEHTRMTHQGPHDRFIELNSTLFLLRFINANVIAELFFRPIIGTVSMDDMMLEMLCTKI
hgDAF12 agonist – activates the H. glycines DAF-12 receptor ligand-binding domain; HEK293 GAL4-hgDAF12 UAS-luciferase reporter, agonist luminescence; normalized to butyrate control; 370,000 compounds, 1.8% hits; activation, % at 6.8 µM;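 active means activation above a cutoff set at the mean of all screened compounds plus 3 SD, cut at about 10% in these data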;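 further: 0% = DMSO wells and 100% = sodium butyrate wells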
hcDAF-12 act – H. contortus DAF-12 activation, primary screen; HEK293 hcDAF-12 lit1-tk-luc reporter, luminescence; 0% DMSO, 100% Δ7-dafachronic acid; 370,000 compounds, 1.4% hits; AID 652067; activation, % at 6.8 µM;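 active means activation above the mean of all tested compounds plus 3 SD, cut at about 5.5% in these data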;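 further: 100% = response to 3 µM Δ7-dafachronic acid high control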
ssDAF-12 act – activators of S. stercoralis DAF-12 nuclear receptor; HEK293 ssDAF-12/GRIP1 lit1-tk-luc reporter, luminescence; % of 3 µM dafachronic acid response; activation, % at 6.8 µM; 370,000 compounds, 1% hits; AID 652126;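 active means activation above the mean over all tested compounds plus 3 SD, cut at about 0.9% in these data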;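 further: 0% = DMSO-only wells and 100% = 3 µM delta7-dafachronic acid wells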
DAX1 inh-2 – DAX1 (NR0B1) inhibition, primary screen; inhibition, % at 6.8 µM; HEK293T StAR-luciferase reporter, SF-1/DAX-1 repression relief; 370,000 compounds, 1.1% hits;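 active means inhibition above the mean over all tested compounds plus 3 SD, cut at about 3.6% in these data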;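 further: 0% = DAX-1 cells with DMSO and 100% = cells lacking DAX-1 with DMSO; higher inhibition means more luminescence from relief of DAX-1 repression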
DAX1 inh confirm – NR0B1 (human) inhibition, confirmation. shares compounds with DAX1 inh-2. HEK293T StAR-promoter luciferase reporter, SF-1/DAX-1 repression. inhibition, % at 6.8 µM. 2,400 compounds, 87% hits;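 active means inhibition above the average of every tested compound plus 3 SD, cut at about 3.8% in these data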;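 further: 0% = DAX-1 cells with DMSO and 100% = no DAX-1 control cells with DMSO; active compounds raise luminescence by relieving repression of the StAR reporter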
Target sequence (P51843 whole entry, looked up): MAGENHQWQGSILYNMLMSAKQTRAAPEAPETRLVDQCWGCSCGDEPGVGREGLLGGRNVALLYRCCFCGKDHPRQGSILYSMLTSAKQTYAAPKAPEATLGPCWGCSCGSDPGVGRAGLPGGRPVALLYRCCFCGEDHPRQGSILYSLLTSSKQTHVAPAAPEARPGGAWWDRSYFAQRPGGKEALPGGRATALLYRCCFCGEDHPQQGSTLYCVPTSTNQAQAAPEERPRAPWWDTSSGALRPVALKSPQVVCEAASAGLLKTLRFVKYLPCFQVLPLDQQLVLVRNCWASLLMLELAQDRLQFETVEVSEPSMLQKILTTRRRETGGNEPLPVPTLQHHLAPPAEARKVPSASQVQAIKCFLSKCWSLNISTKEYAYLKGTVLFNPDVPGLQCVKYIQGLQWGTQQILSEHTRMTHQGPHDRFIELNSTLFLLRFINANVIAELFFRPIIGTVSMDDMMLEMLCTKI
SF1 AF2mut Luc – nonselective inhibitor or artifact in SF-1 mutant DAX1 counter-screen | HEK293 StAR-luciferase, SF-1 AF2 mutant, luminescence | 2,400 compounds, 78% hits | inhibition, % at 6.8 µM | shares compounds with DAX1 inh-2;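 active means inhibition above the mean of all tested compounds plus 3 SD, cut at about 3% in these data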;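 further: 0% = DAX-1 transfected cells with DMSO and 100% = cells without DAX-1 with DMSO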
LXR ag – counter-screen for hcDAF-12 agonists: agonists of human LXR-beta; activation, % at 6.8 µM; shares compounds with hcDAF-12 act; 3,400 tested, under 10 active; HEK293 Gal4-LXR tk-luc reporter, luminescence, 24 h; normalized: DMSO 0%, positive control 100%; AID 743027;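 active means mean percent activation of the reporter above a cutoff set as the average over tested compounds plus their standard deviation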
hcDAF12 ag – confirmation of H. contortus DAF-12 agonists. shares compounds with hcDAF-12 act. HEK293 hcDAF-12 lit1-tk-luc reporter, luminescence; % of Δ7-dafachronic acid response. activation, % at 6.8 µM. 3,400 compounds, 61% hits;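 active means mean activation across triplicate tests above the threshold derived from the earlier primary screen, cut at about 5.5% in these data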;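 further: 0% = DMSO only wells and 100% = 3 µM Δ7-dafachronic acid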
hgDAF12 conf – confirmation of H. glycines DAF-12 agonists | AID 743050 | activation, % at 6.8 µM | shares compounds with hgDAF12 agonist | 3,300 compounds, 80% hits | HEK293 GAL4-hgDAF12 luciferase reporter, agonist mode; percent of butyrate response;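 active means mean activation over triplicate wells above the hit cutoff derived from the earlier primary screen, cut at about 11% in these data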;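 further: 0% = DMSO low control and 100% = 2 mM sodium butyrate high control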
LXR ag 2 – counter-screen for DAF-12 agonists: agonists of human LXR-beta. shares compounds with hgDAF12 agonist. 3,300 tested, under 10 active. AID 743051. activation, % at 6.8 µM. HEK293 Gal4-LXR luciferase reporter, 24 h;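 active means mean activation of the triplicate above a set limit carried over from the primary screen, none filed active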
* hit, by the source's call.

`COc1ccc(-n2nc3cc(C)c(NC(C)=O)cc3n2)cc1` gave DAX1 inh-1 1, hgDAF12 agonist 18*, hcDAF-12 act 5, ssDAF-12 act 0.9*, DAX1 inh-2 4.5*, DAX1 inh confirm 8.4*, SF1 AF2mut Luc 1, hgDAF12 conf 9 and LXR ag 2 1.
`C=C(C)Cn1c(SCC(=O)N/N=C(\C)c2ccc(Br)cc2)nnc1-c1ccc(Br)cc1` gave hgDAF12 agonist -3, hcDAF-12 act -2, ssDAF-12 act -1 and DAX1 inh-2 0.
For COC(=O)[C@]12C[C@H](CC(=O)N3CCN(C(=O)C4CC4)CC3)C(=O)N(Cc3ccc(Cl)cc3Cl)C1=C[C@H](C(C)(C)C)O[C@@H]2C the results were hgDAF12 agonist -3, hcDAF-12 act -2, ssDAF-12 act -1 and DAX1 inh-2 -1.
`O=C(NCCc1c[nH]c2ccccc12)[C@H](Cc1c[nH]c2ccccc12)NC1(C(=O)NC2CCCCC2)CCCCCCC1` gave hgDAF12 agonist -1, hcDAF-12 act 1 and ssDAF-12 act 0.
CCn1c(C)cc(C(=O)COC(=O)c2cccnc2SC)c1C was read as DAX1 inh-1 7.9*, hgDAF12 agonist 15*, hcDAF-12 act 5, ssDAF-12 act 0, DAX1 inh-2 5.9*, DAX1 inh confirm 6.1*, SF1 AF2mut Luc 4.4*, hgDAF12 conf 14* and LXR ag 2 1.
Screening c1ccc(Cc2c(C3CCCCC3)nc3c4ccccc4ccn23)cc1 returned hgDAF12 agonist 18*, hcDAF-12 act 11*, ssDAF-12 act 2.1*, DAX1 inh-2 6.1*, DAX1 inh confirm 6.1*, SF1 AF2mut Luc 4.0*, LXR ag 1, hcDAF12 ag 8.0*, hgDAF12 conf 20* and LXR ag 2 1.
For Cc1cccc(-n2ncc3c(NCc4cccnc4)ncnc32)c1 the results were DAX1 inh-1 2, hgDAF12 agonist 13*, hcDAF-12 act -1, ssDAF-12 act -1, DAX1 inh-2 4.7*, DAX1 inh confirm 8.1*, SF1 AF2mut Luc 4.2*, hgDAF12 conf 12* and LXR ag 2 0.
For CCOC(=O)c1cccc(NC(=O)c2ccc(NC(=O)c3ccco3)cc2)c1 the results were DAX1 inh-1 0, hgDAF12 agonist -4, hcDAF-12 act -3, ssDAF-12 act -1 and DAX1 inh-2 -1.
`O=C(N/N=C/c1ccc(OC(=O)c2ccccc2Cl)cc1)c1ccccn1` gave DAX1 inh-1 1.
CCCc1nc2c3ccccc3ccn2c1Cc1ccc(C)cc1 was read as hgDAF12 agonist 18*, hcDAF-12 act 12*, ssDAF-12 act 2.3*, DAX1 inh-2 6.0*, DAX1 inh confirm 8.0*, SF1 AF2mut Luc 4.3*, LXR ag 1, hcDAF12 ag 13*, hgDAF12 conf 11* and LXR ag 2 1.
Screening O=C(Nc1cccc(Cl)c1)Nc1ccccc1C(=O)O returned DAX1 inh-1 -1, hgDAF12 agonist 14*, hcDAF-12 act 5, ssDAF-12 act -1, DAX1 inh-2 4.7*, DAX1 inh confirm 11*, SF1 AF2mut Luc 7.6*, hgDAF12 conf 15* and LXR ag 2 1.
Screening CCN(Cc1ccccc1)c1ccc(/C=C(\C#N)c2ccccn2)cc1 returned DAX1 inh-1 3, hgDAF12 agonist 27*, hcDAF-12 act 9.3*, ssDAF-12 act 2.1*, DAX1 inh-2 5.1*, DAX1 inh confirm 3.7*, SF1 AF2mut Luc 5.7*, LXR ag 1, hcDAF12 ag 4, hgDAF12 conf 13* and LXR ag 2 1.
Screening Cc1cccc(-c2cc(N)n(-c3ccccc3)n2)c1 returned DAX1 inh-1 3, hgDAF12 agonist 18*, hcDAF-12 act 3, ssDAF-12 act 0, DAX1 inh-2 7.8*, DAX1 inh confirm 11*, SF1 AF2mut Luc 6.8*, hgDAF12 conf 21* and LXR ag 2 1.
Screening Cc1ccc(NC(=O)c2ccn(C)n2)c(Br)c1 returned DAX1 inh-1 0, hgDAF12 agonist 15*, hcDAF-12 act 3, ssDAF-12 act 1, DAX1 inh-2 5.9*, DAX1 inh confirm 13*, SF1 AF2mut Luc 8.8*, hgDAF12 conf 16* and LXR ag 2 1.
Cc1cccc(OCC(=O)Nc2cc(C)c(C)cc2O)c1 was read as DAX1 inh-1 -1, hgDAF12 agonist 3, hcDAF-12 act 3, ssDAF-12 act 0 and DAX1 inh-2 1.
For O=C(/C=C/c1ccc(O)c(O)c1)NC(=O)c1ccccc1O the results were DAX1 inh-1 0, hgDAF12 agonist 15*, hcDAF-12 act 6.5*, ssDAF-12 act 0, DAX1 inh-2 4.6*, DAX1 inh confirm 8.1*, SF1 AF2mut Luc 4.0*, hgDAF12 conf 13* and LXR ag 2 0.
`COCc1nnc(NS(=O)(=O)c2ccccc2)s1` gave DAX1 inh-1 -1, hgDAF12 agonist -2, hcDAF-12 act -1, ssDAF-12 act -1 and DAX1 inh-2 0.
`COc1ccc2nc(N(CCN(C)C)C(=O)c3ccc4ccccc4c3)sc2c1` gave DAX1 inh-1 0, hgDAF12 agonist 1, hcDAF-12 act 2, ssDAF-12 act -1 and DAX1 inh-2 0.
For N#Cc1cccc(NC(=O)OC2CCC23CCC(c2ccccc2)CC3)c1 (stereo unspecified) the results were hgDAF12 agonist 0, hcDAF-12 act -3, ssDAF-12 act -2 and DAX1 inh-2 -2.
For COc1nc(C)ccc1-c1noc(-c2cccs2)n1 the results were hgDAF12 agonist 14*, hcDAF-12 act 8.4*, ssDAF-12 act 0, DAX1 inh-2 3, LXR ag 1, hcDAF12 ag 6.2*, hgDAF12 conf 16* and LXR ag 2 1.
